ERAP1 inh: blocks human ERAP1 aminopeptidase activity. inhibition, % at 10.7 µM. recombinant ERAP1, Leu-AMC fluorescence, 60 min. AID 652197. 0.15% of 340,000 active;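 active = mean replicate inhibition of at least 30%, or all replicates individually reaching that 30% level; inactive = mean below 30% and not every replicate reaching it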;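 note: 0% = neutral control wells and 100% = L-leucinethiol positive control wells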
FGF22 binding-1: FGF22 (human) thermal shift binding. recombinant FGF22 thermal shift, SYPRO orange fluorescence; percent of sucrose octasulfate shift, DMSO zero. Q9HCT0. 1.5% of 340,000 active. activity (Tm shift, normalised), % at 9.99 µM;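 active = mean Tm shift, scaled 0 neutral to 100 positive control, at about 1.3% or above, every replicate too, limit read from the data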
SIRT5 inh: sirtuin-5 (human) deacylase inhibition; Q9NXA8; Purified SirT5, succinyl-peptide AMC, trypsin-coupled fluorescence; inhibition, % at 15 µM; 1.1% of 330,000 active; in the data active = inhibition above about 15%
CASP6 VEID inh: blocks human caspase-6 cleavage activity; P55212; purified caspase-6, Z-VEID-R110 cleavage fluorescence; inhibition, % at 12.5 µM; 0.53% of 350,000 active;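 active = mean inhibition across replicates at least about 35%, with every replicate also reaching that limit, limit read from the data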;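 note: 0% = median of neutral control wells and 100% = no fluorescence left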
Target sequence (P55212 24-179 limits assumed): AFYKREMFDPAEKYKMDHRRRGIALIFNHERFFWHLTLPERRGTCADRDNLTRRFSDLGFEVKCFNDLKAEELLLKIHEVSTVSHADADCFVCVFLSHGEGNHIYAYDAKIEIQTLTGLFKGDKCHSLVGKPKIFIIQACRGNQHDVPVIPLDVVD
Target sequence (P55212 194-293 limits assumed): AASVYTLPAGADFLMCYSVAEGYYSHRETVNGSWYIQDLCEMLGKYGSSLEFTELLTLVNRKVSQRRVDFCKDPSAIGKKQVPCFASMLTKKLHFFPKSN
FGF22 binding-2: binders of human FGF22 by thermal shift; shares compounds with FGF22 binding-1; recombinant FGF22 thermal shift, SYPRO orange fluorescence; thermal shift activity, °C (ΔTm) at 38 µM; 2% of 1,000 active;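 active = fitted rise in melting shift crosses a set limit at or below the top valid dose tested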
SYPRO no-protein: compound-only SYPRO artifact for FGF22 binders; shares compounds with FGF22 binding-1; compound-only SYPRO orange thermal shift counter-screen, no protein; AC50, µM (highest dose often 38 µM); 2% of 1,000 active;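 active = rising signal whose fitted curve reaches the 0.54 level within the top valid dose, showing a melting point, actives reach about 13 µM in these data; inactive = the rest, including activity in the opposite direction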; note: value is where the raw curve crosses a fixed level and not half-maximal
Starred values were filed as active, the others as inactive; i = inactive; . = no result given; [ ] = remark or other dose. Rows were chosen to be rich in hits. Some 3.1% of all compounds tested hit in one or more screens of this group.

SMILES	ERAP1 inh	FGF22 binding-1	SIRT5 inh	CASP6 VEID inh	FGF22 binding-2	SYPRO no-protein
CCCNC(=O)C[C@@H]1CC[C@@H]2[C@H](COC[C@H](O)CN2Cc2cccc(F)c2)O1	1	0	0	-2	.	.
NC(=O)COc1ncnc2scc(-c3ccc(F)cc3)c12	-1	0	-1	2	.	.
Cc1cc(C)cc(NS(=O)(=O)c2cc3[nH]c(=O)c(=O)[nH]c3cc2C)c1	4	1.7*	-1	5	0.031	i
CC(C)CCNC(=O)c1onc(CSc2ccncc2)c1C(=O)NCCC(C)C	-4	18*	2	-1	0.095	8.3µM*
Cc1occc1C(=O)N/N=C/c1c[nH]c2ccccc12	2	0	2	2	.	.
COc1cccc(S(=O)(=O)N(C)C[C@@H]2Oc3ncc(-c4cc5ccccc5o4)cc3C(=O)N([C@H](C)CO)C[C@@H]2C)c1	2	0	-1	3	.	.
Cc1cccc(S(=O)(=O)N2CCCCN3[C@@H](CO)[C@@H](c4ccc(C#C[C@H](C)O)cc4)[C@@H]3C2)c1	0	1.3*	4	-2	-0.087[42 µM]	i
CCC(=O)N1C[C@@H]2[C@H](c3ccccc31)[C@@H](CO)N2Cc1cc(F)ccc1F	-2	0	5	0	.	.
O=C(C[C@H]1CC[C@@H]2[C@H](COC[C@@H](O)CN2Cc2nccs2)O1)NCc1ccccc1F	4	6.6*	0	-3	0.048[42 µM]	i
COc1c(O)ccc(/C=C(\C#N)c2nc3ccccc3[nH]2)c1[N+](=O)[O-]	0	1.4*	.	13	-0.11	i
COc1ccccc1CN(C)C[C@@H]1OCc2ccccc2-c2c(n(C)c3ccccc23)C(=O)N([C@@H](C)CO)C[C@H]1C	0	0	.	1	.	.
CN=C1NN=C(c2cc(C)n(-c3c(C)n(C)n(-c4ccccc4)c3=O)c2C)CS1	0	1.6*	-2	3	0.13	i
COC12CC(=O)C(C(C)=O)=C(O)C1(C)c1c(O)c(C)c(O)c(C(C)=O)c1O2 (stereo not given)	1	1.4*	7	13	0.14	i
COC(=O)C[C@@H]1CC[C@@H]2[C@@H](COc3ccc(NC(=O)c4ccc(F)c(F)c4)cc3C(=O)N2C)O1	-2	2.3*	-9	1	0.072	i
C[C@@H]1CN([C@H](C)CO)C(=O)c2cc(-c3cccc(F)c3)cnc2O[C@H]1CN(C)C(=O)C1CCCCC1	1	0	2	0	.	.
CCc1ccc(C(=O)NCc2cnn(C)c2)s1	-2	3.2*	-2	3	0.2	i
COc1cccc(S(=O)(=O)Nc2ccc3c(c2)OC[C@H](C)N(Cc2ccccc2F)C[C@H](C)[C@@H](OC)CN(C)C3=O)c1	3	0	3	-1	.	.
Cn1cnc([N+](=O)[O-])c1Sc1ncnc2nc[nH]c12	0	0	3	2	.	.
N#C[C@@H]1[C@@H](c2ccc(-c3ccccc3)cc2)[C@H](CO)N1C(=O)Cc1ccccc1	1	-1	2	-5	.	.
CC(=O)NS(=O)(=O)c1ccc(NC(=O)/C=C/c2ccco2)cc1	4	1	6	28	.	.
S=C(Nc1ccc(Cl)cc1)Nc1ccc2cn[nH]c2c1	0	1.9*	.	3	0.26	i
CC1(C)Cc2c(sc(NC(=O)COc3cccc4ccccc34)c2C#N)C(C)(C)N1	-2	0	-2	2	.	.
CCCCNC(=O)c1onc(CSc2ccc(C(C)C)cc2)c1C(=O)O	23	1.5*	3	7	-0.034	i
COc1cc(/C=C2\CCn3c2nc2cc(C(=O)O)ccc2c3=O)ccc1OC(F)F	7	1.4*	7	1	0.17	i
O=C1CC(C(=O)Nc2ccc(Cl)cc2)n2ncnc2N1 (stereo not given)	4	0	-4	-1	.	.
O=C(O)c1ccccc1NS(=O)(=O)c1ccc2ccccc2c1	-15	1.6*	7	8	-0.049	i
